In PubChem BioAssay AID1508600 (Functional Genomics Laboratory (NCATS/FGL), 2020):
In all, about 53,000 sequences went through this assay and about 3,700 (7%) were called active. This is one part of a sample in which actives are shown more often than they occur.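 Rule for the calls: active = gene knockdowns whose robust z-score for IL-1 alpha signal is at least 2 or at most -2, so actives lie on both sides; inactive = the rest.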

Assay: Components of the Cytosolic LPS Sensing Pathway: Gene Identification via Genome-wide siRNA Screen;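 note: robust z of the log signal after scaling to non-targeting control siRNA wells of the plate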
Conditions: RAW264.7 macrophages, IL-1a HTRF, actives lie on both sides, screened at 100 nM (by protocol), cells primed 5 h with Pam3CSK4 first
How it was run: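 IL-1a HTRF of supernatants after 24 hour LipidA transfection of Pam3CSK4-primed (5 hours) RAW264.7 cells, 48h post-siRNA transfection (100 nM). Scores: percent of plate negative-control median, then log-based robust z-score.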

z-score, inactive:
AAGGAAGUCUGUCCAAGGUTT against Olfr192 -0.284
GGUGGUGUGUGAUGAGAAUTT against Pabpc6 0.649
GGUAUAUUGUGCCAGCACATT against Olfr705 0.00345
CCUUUUGAUGCAUCCCGUCTT against Bpifb3 0.709
GGCAUCACUGGUAAACAUUTT against Frzb -0.196
GGCACCAAGCUCGAUGAUGTT against Sh3gl2 -1.41
GCUGGAUUUGGACUCUUAGTT against Vmn1r16 1.1
GGACUUCACUUUUCUAUGATT against Tmem64 1.47
GGUUUUGCCAAGGACGCAGTT against Ngf 0.124
GCCAACAAGCAUUCCAUUGTT against Mrap -0.991
GCCUAUCACGAGCUAUGAUTT against Shkbp1 -1.5
CGAACAUUCCUUCCAUAACTT against Kcnd3 0.609
GCUCUGUCUUCAGGUCAUUTT against Olfr1040 -0.0484
GGACAAGACUCUCAGUUCATT against Atpaf1 0.77
GGUGGACAUGUGGAAUGAUTT against Ubxn11 0.463
GCCCAAUCUACACAGACCATT against Slc7a13 -0.939
GGACAACAAGAUCAGGACCTT against Akap4 0.535
GGAAUUUUCUCGAUUUCACTT against Pde6b 1.13
GGGACUCUUCUACGAGUUUTT against Lims2 0.836
GCGAAUGUAGUGUAUUAUGTT against Prkd1 0.259
CCAAAUCCGGGAAAAAGAGTT against Armcx5 -0.459
GCAGAGUGCUCGUAGAGUGTT against Heatr5a 0.96
GCAUAGGGUCAUUUCAAGCTT against Kif23 0.0957
GGCAAAUCAAGCAGAAAAUTT against Ncor1 0.739
GGUAAAGACAAGAUUAAAGTT against Cyp39a1 -0.308
GAUGUACGAGAGCUUAGCATT against Uqcc2 -1.14
GGAAACUGUUGAAUCUUGUTT against Smad5 1.42
GGGUAGGGCAGUCUACUUATT against F2r -0.407
GCUGAUGGUAAAUUCACAGTT against Serpinb3c -1.01
GGAUGUUCAACCUAAACGATT against Ferd3l -0.347
GGAACCACACCAUGUGAAATT against Prdm5 0.828
GCACUAUGGUAUUGAAAUUTT against Armc5 0.635
GGUUAUGUCGCUAAGGAAATT against Tmem50a -0.392
CCUGAGUCAGAUUCAUUUATT against Pten 0.292
GGAGCUGAAUCAUUAUCUGTT against Rabep1 -0.0512
GGACACUAUAAGAAAGGAATT against Fnta 0.708
GGUUUAGGCAACUAAGUUGTT against Stat5a 0.426
GGUGAUCAUGCUAACCUUUTT against Pcolce 0.436
GCCAUCACAAUUCUAAUCCTT against Vmn2r123 -1.54
CGUUGUUUAUUCCAAAGAGTT against Runx1 0.44
GGAACACAAUGGGACGAGUTT against Ccl11 -1.12
GGUCAUUCACGUCUGCGUUTT against Kcnj8 -0.292
CCGAAAUGUGUGUUUUAAATT against Vapb 1.57
GCCAAAUGAACUAGCAAUATT against Golm1 0.0585
CGAUCCCUGUCUGUUGGAUTT against Spint4 0.944
GGGUCAACUACUCACACUGTT against Crhr2 0.78
GCUGUUACUCUUAAACAAATT against Pdhx 0.254
GCCAUAUGCUAUCAAGAUGTT against Pskh1 -0.715
GCUAAUAACUGUUCACAUATT against Magi1 1.97
GGGUUAUGAAGAGAAACUUTT against Gatad2b 0.236
GGUUUCAAGAAAGAUAUGATT against Cntnap5b -0.891
GGUCAGGCUGAGGAAUUCATT against Cyp2s1 -0.562
GGCUUUCUUUUUGAAAGAATT against Arhgap10 0.78
GCACAAGCGUGGAACACAUTT against Dctn2 0.702
GGCAAGAAAUUCUUCAGCATT against St8sia3 -1.38

z-score, active:
GGUGUUGAGUGCACUACUGTT against Nckap5l -2.2
GCAUAGUUGGAACCGUAUUTT against Tdpoz3 2.25
CGAAAUCUUUUCUAACCACTT against Drd4 6.59
GCUGGGAUAUGAAAUCUAUTT against Gprc6a 2.74
GGCUCAUGGAAAACUCUAUTT against Hspa9 2.24
GCUGUGCAGCCACAAGUGATT against Gpr142 8.63
GGUCUUCAUGGUCAAAGUGTT against Fzd10 2.11
GGAGAUUCUCCAUAACCUGTT against Rnf135 2.29
GCCUGUUCGGGAAUCUUACTT against Olfr297 2.42
GCAGAAAGCACACUCCUACTT against Psors1c2 -2.02
GGACUAAGAUUUGUGUUAGTT against Ccdc127 2.15
GCCCAAACGAAAAAUGGCCTT against Abl1 2.95
GCUAGACCUAAGGAGCAAATT against Axin1 3.59
GGUAGAGGAUGCGAUGCUGTT against Msi2 4.61
